PubChem BioAssay AID651744 (Broad Institute, 2012)
About 3,100 (55%) of roughly 5,600 compounds were called active. Inconclusive results (about 3%) are left out. So high a share suggests a set chosen from earlier hits. These entries were drawn from the full list. Values without a mark were called inactive.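 The calls were made as follows: active = mean loss of cell viability signal at or above a set limit, and enough replicates individually reaching it; inconclusive = meets only the mean limit or only the replicate share; inactive = meets neither condition.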

test: viability loss of mouse 3T3 cells – cell-based, cherry-pick, single point, set 2, cytotoxicity control, confirmation (AID 651744); conditions: NIH/3T3 viability, CellTiter-Glo ATP luminescence, 90 h; at 24.9 µM; active compounds read high;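 also: 0% = median of neutral control wells and 100% = median of positive control wells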

Structure (SMILES)	inhibition
O=C(CN1CCOCC1)N1CCCCN2[C@@H](CO)[C@H](c3ccc(/C=C/c4ccccc4)cc3)[C@@H]2C1	92.5% (active)
OC[C@@H]1[C@H](c2ccc(C#Cc3ccccc3)cc2)[C@@H]2CN(Cc3cncnc3)CCCCN12	104% (active)
C[C@@H]1CCCCO[C@H](CN(C)S(=O)(=O)c2ccc(F)cc2)[C@H](C)CN([C@@H](C)CO)C(=O)c2cc(NS(=O)(=O)c3ccccc3)ccc2O1	-19.2%
Cc1cc(C(=O)Nc2cccc3c2O[C@@H](CN(C)Cc2ccc(C(=O)Nc4ccccc4N)cc2)[C@H](C)CN([C@@H](C)CO)C3=O)n(C)n1	10.2%
O=C(c1ccccn1)N1CC[C@@H]2[C@H]1c1cc(-c3ccccc3)ccc1N[C@@H]2CO	7.5%
COc1ccc(CCN(C)C(=O)C2CCCN(Cc3ccc(OC)c(OC)c3)C2)cc1OC (centres undefined)	2.44%
C[C@H](CO)N1C[C@H](C)[C@@H](CN(C)S(=O)(=O)c2cccc(F)c2)OCc2ccccc2-c2c(n(C)c3ccccc23)C1=O	4.71%
O=C(CN1CCOCC1)N1CCCCN2[C@H](CO)[C@H](c3ccc(-c4ccccc4)cc3)[C@@H]2C1	16.2%
COc1ccc(S(=O)(=O)N(C)C[C@H]2OCCCC[C@H](C)Oc3ccc(NS(=O)(=O)c4ccc(F)cc4)cc3C(=O)N([C@@H](C)CO)C[C@@H]2C)cc1	-33.1%
COCC(=O)N1[C@H](CO)[C@@H](c2ccc(C#Cc3ccccc3F)cc2)[C@@H]1C#N	19.1%
COc1ccc(S(=O)(=O)Nc2ccc3c(c2)C(=O)N([C@@H](C)CO)C[C@H](C)[C@@H](CN(C)Cc2ccc(C(F)(F)F)cc2)O3)cc1	5.53%
C[C@H]1CCCCO[C@H](CN(C)Cc2ccccc2)[C@@H](C)CN([C@@H](C)CO)C(=O)c2cc(NC(=O)NC3CCCCC3)ccc2O1	102% (active)
C/C=C/c1ccc([C@H]2[C@@H](CNC(C)C)N(c3nc(CC)cs3)[C@H]2CO)cc1	103% (active)
C[C@@H]1CN([C@@H](C)CO)S(=O)(=O)c2ccc(-c3cccc(F)c3)cc2O[C@@H]1CN(C)S(=O)(=O)c1ccccc1	57.2% (active)
COc1ccccc1C#Cc1ccc([C@@H]2[C@H](CO)N3CCCCN(C(=O)C4CCCC4)C[C@@H]23)cc1	103% (active)
COc1ccc(NC(=O)Nc2ccc3c(c2)C(=O)N([C@H](C)CO)C[C@H](C)[C@H](CN(C)S(=O)(=O)c2ccc(Cl)cc2)OCCCC[C@H](C)O3)cc1	3.56%
C[C@H]1CN([C@@H](C)CO)S(=O)(=O)c2ccc(C#CC3CCCC3)cc2O[C@H]1CN(C)C(=O)Cc1ccncc1	103% (active)
COc1cccc(S(=O)(=O)Nc2ccc3c(c2)[C@H]2C[C@H](CC(=O)NCc4ccc(Cl)cc4)O[C@H](CO)[C@H]2O3)c1	4.86%
C[C@@H]1CN([C@H](C)CO)C(=O)c2cc(NS(=O)(=O)c3ccc(Cl)cc3)ccc2O[C@@H](C)CCCCO[C@H]1CN(C)Cc1ccccc1	103% (active)

Structure (SMILES)	inhibition
Cc1ccc(S(=O)(=O)N2C[C@@H](O)COC[C@@H]3O[C@H](CC(=O)NCc4ccc(Cl)c(Cl)c4)CC[C@H]32)cc1	8.83%
COc1ccc(NC(=O)N(C)C[C@@H]2OCCCC[C@@H](C)Oc3ccc(NS(=O)(=O)c4ccc(Cl)cc4)cc3C(=O)N([C@H](C)CO)C[C@H]2C)cc1	-14.7%
O=S(=O)(c1ccccc1)N1CC[C@@H]2[C@H]1c1cc(C#Cc3cccc(F)c3)ccc1N[C@@H]2CO	72.4% (active)
Cc1cccc(-c2ccc([C@H]3[C@@H](CO)N4CCCCN(Cc5cncnc5)C[C@H]34)cc2)c1	102% (active)
CC(C)NC(=O)N(C)C[C@H]1OCc2cn(nn2)CCCC(=O)N([C@@H](C)CO)C[C@H]1C	-9.15%
Cc1ccc(-c2cnc3c(c2)C(=O)N([C@@H](C)CO)C[C@@H](C)[C@H](CN(C)Cc2ccccc2F)O3)cc1	92.5% (active)
O=C(CN1CCOCC1)N1CCCCN2[C@@H](CO)[C@H](c3ccc(-c4ccccc4)cc3)[C@@H]2C1	6.88%
COc1ccc(NC(=O)N(C)C[C@@H]2Oc3c(NC(=O)NC4CCCCC4)cccc3C(=O)N([C@@H](C)CO)C[C@@H]2C)cc1	2.03%
CNC[C@H]1OCCCC[C@@H](C)Oc2ccc(NS(C)(=O)=O)cc2C(=O)N([C@H](C)CO)C[C@H]1C	-29.3%
Cc1noc(C)c1S(=O)(=O)N(C)C[C@H]1Oc2ccc(N(C)C)cc2CC(=O)N([C@H](C)CO)C[C@@H]1C	-3.27%
N#C[C@H]1[C@@H](c2ccc(C3=CCCCC3)cc2)[C@@H](CO)N1C(=O)NC1CCCCC1	60.1% (active)
O=C(Nc1cccc(F)c1)N1CCCCN2[C@H](CO)[C@H](c3ccc(C#CC4CC4)cc3)[C@@H]2C1	22.3%
COc1cccc(C#Cc2ccc([C@@H]3[C@H](C#N)N[C@H]3CO)cc2)c1	61.1% (active)
CC(=O)N1[C@H](CNC(=O)C2CC2)[C@@H](c2ccc(-c3cccc(F)c3)cc2)[C@@H]1CO	13%
Cc1ccc(S(=O)(=O)N(C)C[C@@H]2Oc3c(NC(=O)c4nc5ccccc5s4)cccc3C(=O)N([C@H](C)CO)C[C@@H]2C)cc1	49% (active)
C[C@@H]1CCCCO[C@H](CN(C)C(=O)NC2CCCCC2)[C@H](C)CN([C@H](C)CO)C(=O)c2cc(NS(=O)(=O)c3ccc(Cl)cc3)ccc2O1	-1.41%
CC(C)CC#Cc1ccc2c(c1)O[C@H](CN(C)Cc1cccnc1)[C@H](C)CN([C@@H](C)CO)S2(=O)=O	97% (active)
O=C(NCc1ccccn1)[C@@H]1[C@@H](CO)[C@@H]2Cn3c(ccc(/C=C/c4ccccc4)c3=O)[C@H]1N2CC1CC1	47.4% (active)
